# Measurements as given in PubChem BioAssay (NCATS).
# Several values for one entry are separate records, joined by “and”; a condition that tells them apart may be missing. Identical values can stand only once. Results filed as inconclusive are left out. A call without a number means that no potency is given here. Activity calls are given as the source filed them. Unless noted, calls follow the shape of the dose curve; as a rule, active = well fitted curve in the direction sought with a large enough effect; inconclusive = small, poorly fitted or top-dose-only effect, or another doubt; inactive = no such curve, though single readings can be large; an effect the other way counts as inactive or inconclusive.
# Legend:
# [1] = target: Calcium and integrin-binding protein 1 (Homo sapiens) (UniProt Q99828); assay: Primary qHTS for Identification of Calcium Integrin Binding Protein 1 (CIB1) Competitor (AID 1508620); also: potency is read from the fitted curve at half-maximal effect;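 as to activity change, negative = inhibition: GST tagged CIB1 binding a fluorescein labelled alphaIIb integrin peptide tracer; top concentration of the series differs between compounds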
# In short: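 Fluorescence polarization competition: GST-tagged CIB1 (1 uM final) preincubated with compound 15 min at room temperature, then FITC-labelled alphaIIb peptide (100 nM final) added. After 15 min at room temperature, polarization read at Ex 480/Em 540.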
# [2] = Confirmatory qHTS for small molecule stabilizers of the endoplasmic reticulum resident proteome: Secreted ER Calcium Modulated Protein (SERCaMP) assay (AID 1508628); also: nearly all actives have a fitted effect of over 40% in size
# In short: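 Reporter secretion upon ER calcium depletion (100 nM thapsigargin, 4 h, 37C) is measured as medium luminescence with coelenterazine, after 16 h compound pretreatment of SH-SY5Y-GLuc-SERCaMP cells; primary at three concentrations up to 38.3 uM, follow-up at 11 (up to 76.6 uM).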
# [3] = Primary qHTS for small molecule stabilizers of the endoplasmic reticulum resident proteome: Secreted ER Calcium Modulated Protein (SERCaMP) assay (AID 1508630)
# In short: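 The SH-SY5Y reporter protocol was run at 3 concentrations up to 38.3 uM (primary) or 11 concentrations (follow-up): 16 h compound, 100 nM thapsigargin for 4 h, then extracellular luciferase luminescence.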
# [4] = A High-Content qHTS Against Drug Library for the Identification of Small Molecules that Inhibit DYT1 Early Onset Primary Dystonia-Associated Cell Pathology (AID 1645839; calls by dose curve)
# In short: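 Cells were seeded and left for 24 h, then dosed with compound alongside tetracycline induction of mutant EGFP-TorsinA. They were incubated for 48 h, fixed in 4% paraformaldehyde, permeabilized and imaged for mislocalization (%pathology) and cell count.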
# [5] = target: Cytochrome P450 2D6 (Homo sapiens) (UniProt P10635); assay: Cytochrome P450 family 2 subfamily D member 6 (CYP2D6) small molecule antagonists: luciferase biochemical (cell-free) qHTS assay (AID 1645840; active = well fitted curve in the direction sought with a large enough effect in the repeat runs; an effect the other way counts as inactive or inconclusive; also: nearly all actives have a fitted effect of over 55% in size; also: potency is read from the fitted curve at half-maximal effect)
# In short: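 P450-Glo CYP2D6 system: proluciferin substrate converted by enzyme to luciferin, read by luminescence proportional to activity. Enzyme-substrate mix with compound 10 min at room temperature, then NADPH regeneration 1 h before detection reagent.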
# [6] = target: Cytochrome P450 2C9 (Homo sapiens) (UniProt P11712); assay: Cytochrome P450 family 2 subfamily C member 9 (CYP2C9) small molecule antagonists: luciferase biochemical (cell-free) qHTS assay (AID 1645842; active = well fitted curve in the direction sought with a large enough effect in the repeat runs; an effect the other way counts as inactive or inconclusive; also: nearly all actives have a fitted effect of over 55% in size; also: potency is read from the fitted curve at half-maximal effect)
# In short: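 P450-Glo CYP2C9 system: proluciferin substrate with enzyme in mix containing 0.4% BSA, 10 min at room temperature, then NADPH regeneration solution added and incubated 1 h at 37C. Detection reagent stopped reaction; luminescence read after 20 min as RLU.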
# [7] = Cytotoxicity counterscreen for inhibitors of SARS-CoV-2 cell entry (AID 1645845; calls by dose curve; also: nearly all actives have a fitted effect of over 50% in size)
# In short: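 Counterscreen run in the same HEK293-ACE2 line as the pseudotyped-particle entry assay, without particles. Viability after 48 h at 37 C was read as ATP luminescence, scaled between cell-containing and cell-free wells.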
# [8] = Primary qHTS for inhibitors of nuclear receptor binding SET domain protein 2 (NSD2) in an isogenic RCH-ACV NSD2 p.E1099K mutant (9B) (AID 1645876); also: nearly all actives have a fitted effect of over 70% in size; also: potency is read from the fitted curve at half-maximal effect
# [9] = Primary qHTS for inhibitors of nuclear receptor binding SET domain protein 2 (NSD2) in an RCH-ACV wild type WT cells (2C) (AID 1645877); also: nearly all actives have a fitted effect of over 70% in size; also: potency is read from the fitted curve at half-maximal effect
# [10] = target: Calcium and integrin-binding protein 1 (Homo sapiens) (UniProt Q99828); assay: Validation qHTS for Identification of Calcium Integrin Binding protein 1 (CIB1) Competitor (AID 1508618); also: potency is read from the fitted curve at half-maximal effect
# In short: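 In this qHTS validation, the LOPAC set (up to 114 uM) was tested for blocking CIB1 binding to a fluorescein-tagged alphaIIb peptide, with FP detection at 480/540 nm.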
# [11] = Primary qHTS to identify inhibitors of SARS-CoV-2 cell entry (AID 1645846; calls by dose curve; also: nearly all actives have a fitted effect of over 45% in size); conditions: activity change, negative = inhibition: at 57.1 µM (top of the series) unless noted
# In short: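 HEK293 cells stably expressing human ACE2, pre-treated 1 h with compound, then infected with MLV particles pseudotyped with Wuhan-Hu-1 spike (C-terminal 19-aa truncation). Luciferase luminescence after 48 h at 37 °C, normalised to spike PP and bald PP.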
# Papain (Carica papaya) = Papain (Carica papaya) (UniProt P00784); assay: Primary qHTS assay for inhibitors of the protease papain (AID 1645873);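 also: papain turnover of Z-FR-AMC read as the AMC fluorescence gain over 10 min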
# [12] = Counterscreen qHTS for small molecule stabilizers of the endoplasmic reticulum resident proteome: GLuc-NoTag assay (AID 1508627)
# In short: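 Counterscreen line: SH-SY5Y-GLuc-NoTag. Seed, 5 h; compound, 19 h; thapsigargin 100 nM, 4 h; 37C/5% CO2. Readout: secreted GLuc luminescence, coelenterazine 0.07x final, no lysis.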
# [13] = Cell Viability qHTS for small molecule stabilizers of the endoplasmic reticulum resident proteome (AID 1508629); conditions: cell viability counter-screen, 100 nM thapsigargin for final 4 h;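 also: human SH-SY5Y neuroblastoma cells carrying the GLuc-SERCaMP reporter; compound exposure about 46 h in total before the viability read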
# [14] = target: Calcium and integrin-binding protein 1 (Homo sapiens) (UniProt Q99828); assay: Confirmatory qHTS for Identification of Calcium Integrin Binding Protein 1 (CIB1) Competitor (AID 1508617); also: nearly all actives have a fitted effect of over 65% in size
# In short: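 Binding competition between test compounds and fluorescent alphaIIb peptide for 1 uM CIB1-GST is monitored by FP at 480/540 nm. Final compound range is up to 114 uM; unlabeled peptide serves as reference competitor.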
# [15] = target: Cytochrome P450 3A4 (Homo sapiens) (UniProt P08684); assay: Cytochrome P450 family 3 subfamily A member 4 (CYP3A4) small molecule antagonists: luciferase qHTS assay (AID 1645841; active = well fitted curve in the direction sought with a large enough effect in the repeat runs; an effect the other way counts as inactive or inconclusive; also: nearly all actives have a fitted effect of over 45% in size)
# In short: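 P450-Glo CYP3A4 enzyme with proluciferin substrate preincubated 10 min with compound at room temperature, then NADPH regeneration 1 h. Luciferin detection reagent added for 20 min; luminescence recorded. Ketoconazole positive control.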
# Chain of Papain (Carica papaya) (P00784 whole entry, looked up): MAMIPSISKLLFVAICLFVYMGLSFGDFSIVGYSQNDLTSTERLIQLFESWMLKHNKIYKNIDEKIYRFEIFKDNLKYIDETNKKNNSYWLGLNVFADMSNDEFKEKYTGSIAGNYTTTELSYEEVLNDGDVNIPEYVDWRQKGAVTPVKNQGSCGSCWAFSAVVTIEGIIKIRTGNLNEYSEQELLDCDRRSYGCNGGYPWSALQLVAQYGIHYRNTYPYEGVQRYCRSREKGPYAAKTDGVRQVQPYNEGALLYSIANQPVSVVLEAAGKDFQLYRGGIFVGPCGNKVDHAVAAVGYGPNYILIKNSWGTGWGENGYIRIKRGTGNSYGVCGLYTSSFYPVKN
# Chain of Cytochrome P450 2D6 (Homo sapiens) (P10635 whole entry, looked up): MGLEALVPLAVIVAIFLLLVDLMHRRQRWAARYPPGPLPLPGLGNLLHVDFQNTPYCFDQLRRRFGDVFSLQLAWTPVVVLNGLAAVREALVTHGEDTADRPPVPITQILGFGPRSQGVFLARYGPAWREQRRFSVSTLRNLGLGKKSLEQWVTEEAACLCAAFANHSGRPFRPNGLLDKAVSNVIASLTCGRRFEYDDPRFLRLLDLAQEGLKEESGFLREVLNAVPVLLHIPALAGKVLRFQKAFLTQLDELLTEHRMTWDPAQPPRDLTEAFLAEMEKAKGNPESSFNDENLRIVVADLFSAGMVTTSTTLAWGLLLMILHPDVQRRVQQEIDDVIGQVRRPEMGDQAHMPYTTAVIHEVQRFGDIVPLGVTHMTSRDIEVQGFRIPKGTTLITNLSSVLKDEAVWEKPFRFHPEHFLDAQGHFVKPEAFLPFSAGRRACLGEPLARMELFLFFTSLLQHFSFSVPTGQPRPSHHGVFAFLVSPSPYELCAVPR
# Chain of Cytochrome P450 2C9 (Homo sapiens) (P11712 whole entry, looked up): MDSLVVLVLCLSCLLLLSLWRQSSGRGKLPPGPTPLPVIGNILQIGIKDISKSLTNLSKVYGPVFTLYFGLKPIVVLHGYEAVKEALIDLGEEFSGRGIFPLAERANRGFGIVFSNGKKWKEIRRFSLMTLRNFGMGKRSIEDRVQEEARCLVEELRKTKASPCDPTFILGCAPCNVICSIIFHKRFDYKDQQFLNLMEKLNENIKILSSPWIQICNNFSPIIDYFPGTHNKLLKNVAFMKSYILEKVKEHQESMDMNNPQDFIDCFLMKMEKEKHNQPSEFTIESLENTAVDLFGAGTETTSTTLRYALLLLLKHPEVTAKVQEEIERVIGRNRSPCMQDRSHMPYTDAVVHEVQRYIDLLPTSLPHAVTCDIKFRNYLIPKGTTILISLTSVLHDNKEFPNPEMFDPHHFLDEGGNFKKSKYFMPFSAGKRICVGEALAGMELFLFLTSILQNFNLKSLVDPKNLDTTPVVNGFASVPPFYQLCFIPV
# Chain of Calcium and integrin-binding protein 1 (Homo sapiens) (Q99828 whole entry, looked up): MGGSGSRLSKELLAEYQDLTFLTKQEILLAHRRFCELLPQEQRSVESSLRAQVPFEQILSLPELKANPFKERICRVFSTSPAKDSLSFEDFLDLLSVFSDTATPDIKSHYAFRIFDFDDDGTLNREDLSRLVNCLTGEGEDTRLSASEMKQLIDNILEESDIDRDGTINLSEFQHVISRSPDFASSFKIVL
# Chain of Cytochrome P450 3A4 (Homo sapiens) (P08684 whole entry, looked up): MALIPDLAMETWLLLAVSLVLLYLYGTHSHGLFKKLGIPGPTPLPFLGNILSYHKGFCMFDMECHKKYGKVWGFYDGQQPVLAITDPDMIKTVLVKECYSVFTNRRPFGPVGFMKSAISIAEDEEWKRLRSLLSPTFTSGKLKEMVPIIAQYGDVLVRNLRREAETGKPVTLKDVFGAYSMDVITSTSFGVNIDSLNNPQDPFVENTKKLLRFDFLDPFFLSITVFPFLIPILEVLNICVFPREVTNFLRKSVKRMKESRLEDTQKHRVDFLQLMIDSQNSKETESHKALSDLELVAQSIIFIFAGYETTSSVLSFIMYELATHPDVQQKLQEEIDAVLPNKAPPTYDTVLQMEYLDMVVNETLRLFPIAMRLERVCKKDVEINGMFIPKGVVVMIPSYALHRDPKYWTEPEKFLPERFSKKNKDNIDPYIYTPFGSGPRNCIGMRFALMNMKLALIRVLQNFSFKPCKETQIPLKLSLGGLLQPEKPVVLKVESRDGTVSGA
smiles,measurement,setting,value
COC[C@@H](NC(C)=O)C(=O)NCc1ccccc1,Potency,[1],inactive
same,Potency,[2],inactive
same,outcome,[3],inactive
same,Potency,[4],inactive
same,Potency,[5],inactive
same,Potency,[6],inactive
same,Potency,[7],inactive
same,Potency,[8],inactive
same,Potency,[9],inactive
CC(O)(CS(=O)(=O)c1ccc(F)cc1)C(=O)Nc1ccc(C#N)c(C(F)(F)F)c1 (centres undefined),Potency,[10],inactive
same,Potency,[1],inactive
same,outcome,[3],inactive
same,Potency,[7],inactive
same,"activity change, negative = inhibition",[11],-21.9%
same,Potency,Papain (Carica papaya),inactive
N#CC(C#N)=Cc1ccc(O)c(O)c1,Potency,[10],inactive
same,Potency,[1],inactive
same,Potency,[4],inactive
same,Potency,[6],inactive
same,Potency,Papain (Carica papaya),inactive
same,Potency,[8],9.44 µM (active)
same,Potency,[9],10.6 µM (active)
NCC(CC(=O)O)c1ccc(Cl)cc1 (centres undefined),Potency,[10],inactive
same,"activity change, negative = inhibition",[1],5.6% [at 1.07 µM] (inactive)
same,outcome,[3],inactive
same,"% pathology change, negative = correction",[4],14.6% [at 0.369 µM] (inactive)
same,"activity change, negative = inhibition",[5],14.3% [at 0.91 µM] (inactive)
same,"activity change, negative = inhibition",[6],15.7% [at 0.91 µM] (inactive)
same,"activity change, negative = cytotoxicity",[7],1.92% [at 0.702 µM] (inactive)
same,"activity change, negative = inhibition",[11],0.754% [at 0.702 µM]
same,Potency,Papain (Carica papaya),inactive
same,"activity change, negative = viability loss",[8],3.1% [at 0.588 µM] (inactive)
same,"activity change, negative = cell killing",[9],-19.2% [at 0.588 µM] (inactive)
CNCC(O)c1ccc(O)cc1 (centres undefined),Potency,[10],inactive
same,Potency,[1],inactive
same,outcome,[3],inactive
same,Potency,[4],inactive
same,Potency,[5],inactive
same,Potency,[6],inactive
same,Potency,[7],inactive
same,"activity change, negative = inhibition",[11],-17.4%
same,Potency,Papain (Carica papaya),inactive
same,Potency,[8],inactive
same,Potency,[9],inactive
C=C(C)[C@H]1Cc2c(ccc3c2O[C@@H]2COc4cc(OC)c(OC)cc4[C@@H]2C3=O)O1,Potency,[10],inactive
same,Potency,[1],inactive
same,outcome,[3],inactive
same,Potency,[5],inactive
same,Potency,[6],6.17 µM (active)
same,"activity change, negative = inhibition",[11],-94.7%
same,Potency,Papain (Carica papaya),inactive
same,Potency,[8],0.188 µM (active)
same,Potency,[9],0.15 µM (active)
CCN(CC)CCOC(=O)C(O)(c1ccccc1)c1ccccc1,Potency,[1],inactive
same,Potency,[12],inactive
same,Potency,[2],inactive
same,max response,[13],31.2% (inactive)
same,Potency,[4],inactive
same,Potency,[5],5.49 µM (active)
same,Potency,[6],inactive
same,Potency,[8],inactive
same,Potency,[9],inactive
CC[C@@H](CO)NC(=O)[C@@H]1C=C2c3cccc4c3c(cn4C)C[C@H]2N(C)C1,outcome,[14],inactive
same,Potency,[10],44.7 µM (active)
same,Potency,[1],44.7 µM (active)
same,outcome,[3],inactive
same,Potency,[4],inactive
same,Potency,[5],12.3 µM (active)
same,Potency,Papain (Carica papaya),inactive
O=c1[nH]c2ccccc2n1CCCN1CCC(n2c(=O)[nH]c3cc(Cl)ccc32)CC1,Potency,[10],inactive
same,Potency,[1],inactive
same,outcome,[3],inactive
same,Potency,[7],inactive
same,"activity change, negative = inhibition",[11],-22.6%
same,Potency,Papain (Carica papaya),inactive
same,Potency,[9],20.9 µM (active)
NCC1(CC(=O)O)CCCCC1,Potency,[10],inactive
same,Potency,[1],inactive
same,outcome,[3],inactive
same,Potency,[4],inactive
same,Potency,[5],inactive
same,Potency,[6],inactive
same,Potency,[7],inactive
same,"activity change, negative = inhibition",[11],1.13%
same,Potency,Papain (Carica papaya),inactive
same,Potency,[8],inactive
same,Potency,[9],inactive
COC[C@H]1OC(=O)c2coc3c2[C@@]1(C)C1=C(C3=O)C2CCC(=O)[C@@]2(C)C[C@H]1OC(C)=O (some centres undefined),Potency,[10],inactive
same,outcome,[3],inactive
same,Potency,[7],inactive
same,"activity change, negative = inhibition",[11],3.38%
same,Potency,Papain (Carica papaya),inactive
same,Potency,[8],1.84 µM (active) and 7.42 µM (active)
same,Potency,[9],2.59 µM (active) and 18.3 µM (active) and 7.42 µM (active)
c1ccc(C2CC2)c(OCC2=NCCN2)c1,Potency,[10],inactive
same,outcome,[3],inactive
same,Potency,[4],inactive
same,Potency,[5],4.36 µM (active)
same,Potency,[6],inactive
same,Potency,Papain (Carica papaya),inactive
same,Potency,[9],inactive
CC(C)=CCOc1c2occc2cc2ccc(=O)oc12,Potency,[10],inactive
same,outcome,[3],inactive
same,Potency,[4],inactive
same,Potency,[5],0.871 µM (active)
same,Potency,[6],0.347 µM (active)
same,Potency,Papain (Carica papaya),inactive
CC(CCc1ccccc1)NC(C)C(O)c1ccc(O)cc1 (centres undefined),Potency,[10],inactive
same,Potency,[1],inactive
same,Potency,[5],0.195 µM (active)
same,Potency,[6],inactive
same,Potency,[7],inactive
same,Potency,Papain (Carica papaya),inactive
same,Potency,[8],inactive
same,Potency,[9],inactive
NCC(O)c1ccc(O)cc1 (centres undefined),Potency,[10],inactive
same,Potency,[1],inactive
same,outcome,[3],inactive
same,Potency,[4],inactive
same,Potency,[5],inactive
same,Potency,[6],inactive
same,Potency,[7],inactive
same,Potency,[11],inactive
same,Potency,Papain (Carica papaya),inactive
COc1ccccc1N1CCNCC1,Potency,[10],inactive
same,outcome,[3],inactive
same,Potency,[4],inactive
same,Potency,[5],inactive
same,outcome,[15],inactive
same,Potency,[6],inactive
same,Potency,Papain (Carica papaya),inactive
Cc1ncc(CNC(=O)N(CCCl)N=O)c(N)n1,Potency,[10],inactive
same,Potency,[1],inactive
same,outcome,[3],inactive
same,Potency,[4],inactive
same,Potency,[7],inactive
same,Potency,[11],inactive
same,Potency,Papain (Carica papaya),inactive
same,Potency,[8],inactive
same,Potency,[9],inactive
CCCN1CCC[C@@H]2Cc3nc(N)ncc3C[C@H]21,Potency,[10],inactive
same,Potency,[1],inactive
same,outcome,[3],inactive
same,Potency,[4],inactive
same,Potency,[5],9.77 µM (active)
same,Potency,[6],inactive
same,Potency,Papain (Carica papaya),inactive
same,Potency,[8],inactive
same,Potency,[9],inactive
Cc1cccc(C)c1NC1=NCCCS1,Potency,[10],inactive
same,Potency,[1],inactive
same,outcome,[3],inactive
same,Potency,[4],inactive
same,Potency,[5],15.5 µM (active)
same,Potency,[6],inactive
same,Potency,[7],inactive
same,Potency,Papain (Carica papaya),inactive
same,Potency,[8],inactive
same,Potency,[9],inactive
O=[N+]([O-])c1cc([As](=O)(O)O)ccc1O,Potency,[1],inactive
same,outcome,[3],inactive
same,Potency,[4],inactive
same,Potency,[5],inactive
same,outcome,[15],inactive
same,Potency,[6],inactive
same,Potency,[7],inactive
same,"activity change, negative = inhibition",[11],-27.8%
same,Potency,[8],inactive
Cc1cccc(C)c1NC(=O)CN1CCCC1=O,Potency,[10],inactive
same,Potency,[1],inactive
same,outcome,[3],inactive
same,Potency,[4],inactive
same,Potency,[5],inactive
same,Potency,[6],inactive
same,Potency,[7],inactive
same,"activity change, negative = inhibition",[11],-12.8%
same,Potency,Papain (Carica papaya),inactive
same,Potency,[8],inactive
same,Potency,[9],inactive
